Among the data in publication PMC7862700, “An all-to-all approach to the identification of sequence-specific readers for epigenetic DNA modifications on cytosine” are binding signal values, retold here.

Common to all, as to assay: DAPPL (digital affinity profiling via proximity ligation, sequencing); 10 mM Tris-HCl pH 7.5, 50 mM NaCl, 1 mM DTT, 4% glycerol, room temperature, 30 min; GST-TFs on glutathione beads, 16-mer random dsDNA library, 0.1% formaldehyde crosslink after washing; high values mean tight binding
The target of one assay is T1, FLI1 (Homo sapiens, UniProt Q01543 1-452).
T1 sequence: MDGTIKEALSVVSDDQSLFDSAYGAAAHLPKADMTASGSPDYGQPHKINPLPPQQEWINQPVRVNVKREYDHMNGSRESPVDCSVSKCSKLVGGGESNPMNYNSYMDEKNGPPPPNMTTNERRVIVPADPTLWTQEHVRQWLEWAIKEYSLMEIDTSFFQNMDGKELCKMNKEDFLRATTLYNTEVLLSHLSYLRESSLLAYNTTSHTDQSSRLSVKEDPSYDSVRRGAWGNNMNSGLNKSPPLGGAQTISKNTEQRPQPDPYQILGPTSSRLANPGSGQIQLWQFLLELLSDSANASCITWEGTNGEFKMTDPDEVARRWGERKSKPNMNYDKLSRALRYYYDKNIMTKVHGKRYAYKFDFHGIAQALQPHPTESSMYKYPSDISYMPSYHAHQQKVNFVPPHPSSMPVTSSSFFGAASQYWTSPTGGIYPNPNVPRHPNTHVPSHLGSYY
As to conditions: protein: recombinant; tags: N-terminal GST; dsDNA, one strand shown. An outline of the steps: (§1)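 Binding signal is given per hexamer as its read frequency for a factor divided by its frequency in the tag-only sample. GST-fused human transcription factors were expressed in yeast, captured on glutathione beads, barcoded with DNA and pooled with that sample, then incubated with 200 nmole of a 16-mer random double-stranded DNA library in Tris/NaCl/DTT/glycerol buffer for 30 min at room temperature. The pools were then washed, crosslinked, proximity-ligated, amplified by PCR and sequenced on an Illumina NextSeq500.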

The next assay addresses T2, ELK1 (Homo sapiens, UniProt P19419 1-428).
T2 sequence: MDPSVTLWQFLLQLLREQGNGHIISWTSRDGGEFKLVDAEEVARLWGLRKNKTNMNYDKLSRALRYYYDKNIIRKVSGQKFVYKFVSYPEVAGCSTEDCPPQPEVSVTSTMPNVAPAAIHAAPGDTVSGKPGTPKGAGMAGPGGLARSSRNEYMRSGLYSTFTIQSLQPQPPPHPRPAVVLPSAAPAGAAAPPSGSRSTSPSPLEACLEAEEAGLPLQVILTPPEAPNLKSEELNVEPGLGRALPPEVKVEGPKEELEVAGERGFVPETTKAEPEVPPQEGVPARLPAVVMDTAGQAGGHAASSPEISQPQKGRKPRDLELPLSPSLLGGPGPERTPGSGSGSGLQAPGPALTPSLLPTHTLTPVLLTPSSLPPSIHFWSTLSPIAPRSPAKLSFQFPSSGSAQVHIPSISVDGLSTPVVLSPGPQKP
As to conditions: protein: recombinant; tags: N-terminal GST; dsDNA, one strand shown. The procedure, abridged:
as §1

The next assay addresses T3, GABPA (Homo sapiens, UniProt Q06546 1-454).
T3 sequence: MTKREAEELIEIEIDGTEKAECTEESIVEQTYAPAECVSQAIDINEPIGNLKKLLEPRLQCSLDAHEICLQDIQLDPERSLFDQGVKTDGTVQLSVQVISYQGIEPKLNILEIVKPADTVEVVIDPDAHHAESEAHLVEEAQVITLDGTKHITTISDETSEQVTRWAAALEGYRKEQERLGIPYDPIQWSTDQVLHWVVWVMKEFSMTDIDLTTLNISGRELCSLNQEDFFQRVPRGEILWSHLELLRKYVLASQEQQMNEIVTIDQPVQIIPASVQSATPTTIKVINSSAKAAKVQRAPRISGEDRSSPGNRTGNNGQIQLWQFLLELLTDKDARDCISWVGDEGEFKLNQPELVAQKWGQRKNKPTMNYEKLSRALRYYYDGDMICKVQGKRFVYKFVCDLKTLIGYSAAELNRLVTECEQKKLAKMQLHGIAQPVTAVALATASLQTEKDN
As to conditions: protein: recombinant; tags: N-terminal GST; dsDNA, one strand shown. The procedure, abridged: as §1

The target of a further assay is T4, ERG (Homo sapiens, UniProt P11308 1-479).
T4 sequence: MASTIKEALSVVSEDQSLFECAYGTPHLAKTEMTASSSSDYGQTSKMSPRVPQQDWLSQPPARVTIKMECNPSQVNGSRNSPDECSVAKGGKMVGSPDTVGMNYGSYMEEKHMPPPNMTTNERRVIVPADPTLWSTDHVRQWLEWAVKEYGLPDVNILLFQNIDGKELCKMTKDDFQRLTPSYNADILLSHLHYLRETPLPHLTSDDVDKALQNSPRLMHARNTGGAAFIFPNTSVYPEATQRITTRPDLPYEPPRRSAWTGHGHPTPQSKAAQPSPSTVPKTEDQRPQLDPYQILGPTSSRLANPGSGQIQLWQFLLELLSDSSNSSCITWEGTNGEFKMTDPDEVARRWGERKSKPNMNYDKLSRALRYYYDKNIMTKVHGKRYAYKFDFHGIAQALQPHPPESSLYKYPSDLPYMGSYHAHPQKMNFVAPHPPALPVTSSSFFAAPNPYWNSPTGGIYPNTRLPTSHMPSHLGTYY
As to conditions: protein: recombinant; tags: N-terminal GST; dsDNA, one strand shown. An outline of the steps:
as §1

A further assay concerns the target ELF1 (Homo sapiens, UniProt P32519 1-619). As to conditions: protein: recombinant; tags: N-terminal GST; dsDNA, one strand shown. An outline of the steps:
as §1

For another assay, the target named is T5, EHF (Homo sapiens, UniProt Q9NZC4 1-300).
T5 sequence: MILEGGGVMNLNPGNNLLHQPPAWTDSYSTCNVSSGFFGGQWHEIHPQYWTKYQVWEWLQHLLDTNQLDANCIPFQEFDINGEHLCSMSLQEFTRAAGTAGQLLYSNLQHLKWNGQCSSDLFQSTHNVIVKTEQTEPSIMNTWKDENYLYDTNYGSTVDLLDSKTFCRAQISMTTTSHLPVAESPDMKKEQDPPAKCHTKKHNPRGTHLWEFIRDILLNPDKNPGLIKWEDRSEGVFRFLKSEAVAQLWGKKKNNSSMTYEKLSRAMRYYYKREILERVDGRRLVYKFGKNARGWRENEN
As to conditions: protein: recombinant; tags: N-terminal GST; dsDNA, one strand shown. The procedure, abridged: as §1

Another assay deals with SPI1 (Homo sapiens, UniProt P17947 1-270). As to conditions: protein: recombinant; tags: N-terminal GST; dsDNA, one strand shown. The procedure, abridged: as §1
A further assay concerns the target SPIB (Homo sapiens, UniProt Q01892 1-262). As to conditions: protein: recombinant; tags: N-terminal GST; dsDNA, one strand shown. An outline of the steps: as §1
The next assay concerns the target T6, ELK3 (Homo sapiens, UniProt P41970 1-407).
T6 sequence: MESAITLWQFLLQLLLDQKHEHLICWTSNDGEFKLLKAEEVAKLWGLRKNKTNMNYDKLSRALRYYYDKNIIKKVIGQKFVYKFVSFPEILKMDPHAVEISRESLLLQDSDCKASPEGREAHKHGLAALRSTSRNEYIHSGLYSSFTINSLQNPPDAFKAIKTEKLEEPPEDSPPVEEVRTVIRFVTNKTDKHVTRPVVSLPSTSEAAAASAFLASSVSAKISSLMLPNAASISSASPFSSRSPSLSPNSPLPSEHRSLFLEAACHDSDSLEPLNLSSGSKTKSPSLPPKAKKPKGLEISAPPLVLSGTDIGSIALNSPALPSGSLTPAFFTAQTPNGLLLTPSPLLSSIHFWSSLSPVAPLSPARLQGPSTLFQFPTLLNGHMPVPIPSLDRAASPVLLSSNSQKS
As to conditions: protein: recombinant; tags: N-terminal GST; dsDNA, one strand shown. An outline of the steps:
as §1

Another assay has as its target T7, FEV (Homo sapiens, UniProt Q99581 1-238).
T7 sequence: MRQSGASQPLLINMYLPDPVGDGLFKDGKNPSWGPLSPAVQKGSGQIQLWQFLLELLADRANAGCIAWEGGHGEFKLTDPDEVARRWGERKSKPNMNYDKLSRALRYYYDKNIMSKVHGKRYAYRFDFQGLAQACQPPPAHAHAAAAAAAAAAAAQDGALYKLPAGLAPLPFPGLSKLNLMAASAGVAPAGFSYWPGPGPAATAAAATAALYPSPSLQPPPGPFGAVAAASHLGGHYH
As to conditions: protein: recombinant; tags: N-terminal GST; dsDNA, one strand shown. The procedure, abridged:
as §1

The next assay concerns the target ETV5 (Homo sapiens, UniProt P41161 1-510). As to conditions: protein: recombinant; tags: N-terminal GST; dsDNA, one strand shown. The procedure, abridged:
as §1

For another assay, the target named is HSF1 (Homo sapiens, UniProt Q00613 1-529). As to conditions: protein: recombinant; tags: N-terminal GST; chain copies: 3; dsDNA, one strand shown. The procedure, abridged:
as §1

The next assay addresses T8, SPIC (Homo sapiens, UniProt Q8N5J4 1-248).
T8 sequence: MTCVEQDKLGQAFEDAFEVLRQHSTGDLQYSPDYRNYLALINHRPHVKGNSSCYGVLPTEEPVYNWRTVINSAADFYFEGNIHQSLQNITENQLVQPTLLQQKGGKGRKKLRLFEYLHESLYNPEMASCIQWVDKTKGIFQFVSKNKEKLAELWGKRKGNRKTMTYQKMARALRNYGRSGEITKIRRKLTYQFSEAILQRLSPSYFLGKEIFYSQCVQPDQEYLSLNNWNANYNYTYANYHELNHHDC
As to conditions: protein: recombinant; tags: N-terminal GST; dsDNA, one strand shown. An outline of the steps:
as §1

For the next assay, the target named is ELF4 (Homo sapiens, UniProt Q99607 1-663). As to conditions: protein: recombinant; tags: N-terminal GST; dsDNA, one strand shown. The procedure, abridged: as §1
For the next assay, the target named is T9, ELK4 (Homo sapiens, UniProt P28324-2 1-405).
T9 sequence: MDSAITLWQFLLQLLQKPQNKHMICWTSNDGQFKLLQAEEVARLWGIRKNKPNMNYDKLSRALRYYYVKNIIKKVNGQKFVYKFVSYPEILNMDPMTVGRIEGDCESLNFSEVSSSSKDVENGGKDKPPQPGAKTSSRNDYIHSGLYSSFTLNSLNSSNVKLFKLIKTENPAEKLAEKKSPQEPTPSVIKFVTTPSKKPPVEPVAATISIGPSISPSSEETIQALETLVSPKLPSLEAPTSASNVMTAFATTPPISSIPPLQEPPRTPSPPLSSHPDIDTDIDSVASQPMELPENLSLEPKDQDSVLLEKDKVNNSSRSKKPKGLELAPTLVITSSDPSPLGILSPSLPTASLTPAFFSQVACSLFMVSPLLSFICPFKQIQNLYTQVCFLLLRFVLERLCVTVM
As to conditions: protein: recombinant; tags: N-terminal GST; dsDNA, one strand shown. An outline of the steps: as §1

For the next assay, the target named is T10, ETV2 (Homo sapiens, UniProt O00321 1-342).
T10 sequence: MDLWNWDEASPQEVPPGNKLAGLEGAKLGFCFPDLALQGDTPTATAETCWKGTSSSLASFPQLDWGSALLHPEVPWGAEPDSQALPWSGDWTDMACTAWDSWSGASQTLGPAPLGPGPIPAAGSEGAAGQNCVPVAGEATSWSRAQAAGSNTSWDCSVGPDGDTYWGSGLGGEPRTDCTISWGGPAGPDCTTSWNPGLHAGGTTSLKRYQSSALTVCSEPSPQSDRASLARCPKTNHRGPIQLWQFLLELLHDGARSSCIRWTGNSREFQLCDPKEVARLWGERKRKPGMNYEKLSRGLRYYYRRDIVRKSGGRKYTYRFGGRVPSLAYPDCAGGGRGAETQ
As to conditions: protein: recombinant; tags: N-terminal GST; dsDNA, one strand shown. An outline of the steps:
as §1

For another assay, the target named is T11, ELF3 (Homo sapiens, UniProt P78545 1-371).
T11 sequence: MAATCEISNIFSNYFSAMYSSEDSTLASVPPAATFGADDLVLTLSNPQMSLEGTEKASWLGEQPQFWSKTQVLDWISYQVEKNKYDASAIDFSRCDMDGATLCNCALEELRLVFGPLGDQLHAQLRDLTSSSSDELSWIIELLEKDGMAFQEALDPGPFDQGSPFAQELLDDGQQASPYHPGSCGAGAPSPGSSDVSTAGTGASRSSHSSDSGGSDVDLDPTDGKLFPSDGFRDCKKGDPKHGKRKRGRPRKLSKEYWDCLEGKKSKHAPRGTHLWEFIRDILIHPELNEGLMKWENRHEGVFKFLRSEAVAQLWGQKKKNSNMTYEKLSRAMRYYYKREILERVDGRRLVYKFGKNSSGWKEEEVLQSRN
As to conditions: protein: recombinant; tags: N-terminal GST; dsDNA, one strand shown. An outline of the steps:
as §1

A further assay concerns the target CRX (Homo sapiens, UniProt O43186 1-299). As to conditions: protein: recombinant; tags: N-terminal GST; dsDNA, one strand shown. The procedure, abridged:
as §1

For a further assay, the target named is ETV1 (Homo sapiens, UniProt P50549 1-477). As to conditions: protein: recombinant; tags: N-terminal GST; dsDNA, one strand shown. An outline of the steps:
as §1

ETV5, sequence (P41161 whole entry): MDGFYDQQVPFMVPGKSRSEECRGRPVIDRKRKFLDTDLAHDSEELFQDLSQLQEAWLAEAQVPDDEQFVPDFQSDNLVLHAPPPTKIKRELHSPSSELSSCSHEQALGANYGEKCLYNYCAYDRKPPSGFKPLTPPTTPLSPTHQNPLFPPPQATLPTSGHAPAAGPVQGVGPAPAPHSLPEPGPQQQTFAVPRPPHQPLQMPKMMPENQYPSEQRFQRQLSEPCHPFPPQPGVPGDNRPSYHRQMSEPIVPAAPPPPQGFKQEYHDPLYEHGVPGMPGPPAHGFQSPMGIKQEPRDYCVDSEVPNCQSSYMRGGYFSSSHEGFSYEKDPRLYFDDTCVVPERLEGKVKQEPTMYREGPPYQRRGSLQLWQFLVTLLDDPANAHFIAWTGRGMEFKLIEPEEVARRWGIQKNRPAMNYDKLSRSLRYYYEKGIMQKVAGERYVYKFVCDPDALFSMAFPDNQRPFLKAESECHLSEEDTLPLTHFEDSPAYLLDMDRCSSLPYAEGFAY
HSF1, sequence (Q00613 whole entry): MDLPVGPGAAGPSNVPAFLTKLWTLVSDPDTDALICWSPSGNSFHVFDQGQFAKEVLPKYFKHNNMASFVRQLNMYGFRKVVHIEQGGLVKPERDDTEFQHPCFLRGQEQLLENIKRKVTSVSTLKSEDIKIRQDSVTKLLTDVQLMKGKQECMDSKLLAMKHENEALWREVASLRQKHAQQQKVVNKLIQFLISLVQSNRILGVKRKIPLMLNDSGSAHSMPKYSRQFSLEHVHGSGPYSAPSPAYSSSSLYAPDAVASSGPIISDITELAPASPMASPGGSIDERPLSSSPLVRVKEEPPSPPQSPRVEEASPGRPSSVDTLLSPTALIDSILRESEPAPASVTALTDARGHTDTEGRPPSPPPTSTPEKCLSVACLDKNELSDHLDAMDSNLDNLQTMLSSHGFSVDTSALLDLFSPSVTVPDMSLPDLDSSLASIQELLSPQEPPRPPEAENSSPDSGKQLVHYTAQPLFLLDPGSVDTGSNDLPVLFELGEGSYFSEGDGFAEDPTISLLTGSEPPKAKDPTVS
ETV1, sequence (P50549 whole entry): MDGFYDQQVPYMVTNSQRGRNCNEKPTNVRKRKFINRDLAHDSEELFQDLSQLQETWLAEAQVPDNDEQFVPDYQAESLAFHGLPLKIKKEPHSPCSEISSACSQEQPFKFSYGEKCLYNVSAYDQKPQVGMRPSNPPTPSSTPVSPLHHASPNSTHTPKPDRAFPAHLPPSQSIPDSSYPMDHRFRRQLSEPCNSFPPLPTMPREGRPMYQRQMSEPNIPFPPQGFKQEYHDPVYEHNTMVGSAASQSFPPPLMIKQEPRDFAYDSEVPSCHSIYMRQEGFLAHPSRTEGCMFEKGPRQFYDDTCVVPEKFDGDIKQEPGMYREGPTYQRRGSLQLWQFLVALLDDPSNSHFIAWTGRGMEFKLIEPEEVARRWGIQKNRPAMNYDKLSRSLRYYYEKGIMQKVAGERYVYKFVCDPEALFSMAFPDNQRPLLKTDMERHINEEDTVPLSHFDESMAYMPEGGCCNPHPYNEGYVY
ELF4, sequence (Q99607 whole entry): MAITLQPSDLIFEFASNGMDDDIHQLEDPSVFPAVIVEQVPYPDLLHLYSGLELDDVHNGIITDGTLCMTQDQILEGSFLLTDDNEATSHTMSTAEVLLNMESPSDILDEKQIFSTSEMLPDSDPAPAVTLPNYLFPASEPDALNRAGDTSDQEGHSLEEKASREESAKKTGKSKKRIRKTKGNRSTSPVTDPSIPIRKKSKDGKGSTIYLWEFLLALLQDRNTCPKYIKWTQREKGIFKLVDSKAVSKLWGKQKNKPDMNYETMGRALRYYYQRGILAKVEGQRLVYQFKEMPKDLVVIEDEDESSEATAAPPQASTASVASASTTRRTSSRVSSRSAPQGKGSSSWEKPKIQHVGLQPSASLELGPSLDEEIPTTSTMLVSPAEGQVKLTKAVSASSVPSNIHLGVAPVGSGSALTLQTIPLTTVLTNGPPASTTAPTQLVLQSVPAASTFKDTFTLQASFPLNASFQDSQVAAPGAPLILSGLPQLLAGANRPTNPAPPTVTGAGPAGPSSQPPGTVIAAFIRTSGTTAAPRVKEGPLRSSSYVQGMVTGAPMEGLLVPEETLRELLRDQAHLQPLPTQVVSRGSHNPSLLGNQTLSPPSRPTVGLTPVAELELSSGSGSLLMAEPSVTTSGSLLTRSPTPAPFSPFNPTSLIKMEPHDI
CRX, sequence (O43186 whole entry): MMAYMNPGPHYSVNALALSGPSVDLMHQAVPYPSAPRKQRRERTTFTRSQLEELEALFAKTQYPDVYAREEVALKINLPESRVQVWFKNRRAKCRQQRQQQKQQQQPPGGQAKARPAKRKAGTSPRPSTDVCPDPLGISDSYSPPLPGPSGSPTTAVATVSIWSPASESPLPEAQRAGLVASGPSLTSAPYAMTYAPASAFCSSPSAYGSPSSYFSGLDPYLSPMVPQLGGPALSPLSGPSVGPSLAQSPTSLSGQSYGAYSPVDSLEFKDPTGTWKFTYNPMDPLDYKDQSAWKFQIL
ELF1, sequence (P32519 whole entry): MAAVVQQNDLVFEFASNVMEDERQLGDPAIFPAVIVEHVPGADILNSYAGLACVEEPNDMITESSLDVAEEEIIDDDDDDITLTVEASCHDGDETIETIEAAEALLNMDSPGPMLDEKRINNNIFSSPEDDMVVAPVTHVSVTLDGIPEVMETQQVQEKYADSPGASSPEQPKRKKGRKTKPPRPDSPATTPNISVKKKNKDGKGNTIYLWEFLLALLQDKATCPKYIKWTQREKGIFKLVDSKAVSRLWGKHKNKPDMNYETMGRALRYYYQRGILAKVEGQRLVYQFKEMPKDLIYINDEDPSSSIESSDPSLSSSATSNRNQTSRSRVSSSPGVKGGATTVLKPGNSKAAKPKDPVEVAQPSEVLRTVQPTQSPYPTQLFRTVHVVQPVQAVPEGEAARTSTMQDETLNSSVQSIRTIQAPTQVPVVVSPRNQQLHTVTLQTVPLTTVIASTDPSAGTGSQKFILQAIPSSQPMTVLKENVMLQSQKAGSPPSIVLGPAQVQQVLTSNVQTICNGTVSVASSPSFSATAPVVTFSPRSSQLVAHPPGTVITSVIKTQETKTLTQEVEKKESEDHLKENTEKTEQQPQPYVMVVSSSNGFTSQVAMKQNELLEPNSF
SPIB, sequence (Q01892 whole entry): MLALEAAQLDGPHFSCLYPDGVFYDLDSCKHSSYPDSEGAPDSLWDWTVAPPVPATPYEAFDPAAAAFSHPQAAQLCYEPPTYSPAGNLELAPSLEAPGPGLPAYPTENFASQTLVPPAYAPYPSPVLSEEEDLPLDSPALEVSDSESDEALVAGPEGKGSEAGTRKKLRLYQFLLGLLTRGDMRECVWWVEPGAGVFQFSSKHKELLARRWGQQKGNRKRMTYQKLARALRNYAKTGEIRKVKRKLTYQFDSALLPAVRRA

As to ACTCCT, the binding signal with FLI1 was 1.67 fold enrichment (6-mer frequency, TF over GST control); in the assay with ELK1 it was 1.55 fold enrichment (6-mer frequency, TF over GST control); in the assay with GABPA it was 1.45 fold enrichment (6-mer frequency, TF over GST control); with ERG, 1.45 fold enrichment (6-mer frequency, TF over GST control); with ELF1, 1.57 fold enrichment (6-mer frequency, TF over GST control); in the assay with EHF it was 1.52 fold enrichment (6-mer frequency, TF over GST control). In addition, the binding signal in the assay with SPI1 was 1.42 fold enrichment (6-mer frequency, TF over GST control); in the assay with SPIB, 1.57 fold enrichment (6-mer frequency, TF over GST control); with ELK3 it was 1.5 fold enrichment (6-mer frequency, TF over GST control); with FEV it was 1.47 fold enrichment (6-mer frequency, TF over GST control); with ETV5, 1.38 fold enrichment (6-mer frequency, TF over GST control); in the assay with HSF1 it was 1.36 fold enrichment (6-mer frequency, TF over GST control). Besides, the binding signal is 1.54 fold enrichment (6-mer frequency, TF over GST control) in the assay with SPIC; 1.59 fold enrichment (6-mer frequency, TF over GST control) with ELF4; 1.54 fold enrichment (6-mer frequency, TF over GST control) in the assay with ELK4; 1.38 fold enrichment (6-mer frequency, TF over GST control) with ETV2; 1.3 fold enrichment (6-mer frequency, TF over GST control) with ELF3; 1.32 fold enrichment (6-mer frequency, TF over GST control) in the assay with CRX. In addition, the binding signal in the assay with ETV1 is 1.41 fold enrichment (6-mer frequency, TF over GST control).
